Laboratory results from the supplement of paper PMC10849652.
Of roughly 7,900 targets only a part is listed; those with a hit were picked by preference. About 0.6% of all pairs of compound and target were hits.

Experiments:
Assay in all cases: log2 fold change, soluble protein after heating vs DMSO (PISA); higher = thermal stabilisation; K562 cells, 10 uM, 30 min; active = over 0.2 and 3.5 SD of the protein, either way, in both replicates (recomputed)
saracatinib = compound: CN1CCN(CCOc2cc(OC3CCOCC3)c3c(Nc4c(Cl)ccc5c4OCO5)ncnc3c2)CC1 [saracatinib]
How it was run: (§1)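 K562 cells at 2×10^6 cells/mL were given 10 μM compound for 30 min. Aliquots then went through 3 min of heating across 48°C-58°C, were pooled, and were extracted in PBS with 0.5% NP-40 at 4°C, and the supernatant after 21,000xg for 90 min was quantified by TMTpro 16plex LC-MS/MS with channel sums equalised. Thermal stability relative to control samples, from duplicates, is given as log2 fold change.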

sotrastaurin = compound: CN1CCN(c2nc(C3=C(c4c[nH]c5ccccc45)C(=O)NC3=O)c3ccccc3n2)CC1 [sotrastaurin]
How it was run: as §1

alvocidib = compound: CN1CC[C@H](c2c(O)cc(O)c3c(=O)cc(-c4ccccc4Cl)oc23)[C@H](O)C1 [alvocidib]
How it was run: as §1

Tubastatin A = compound: CN1CCc2c(c3ccccc3n2Cc2ccc(C(=O)NO)cc2)C1 [Tubastatin A]
How it was run: as §1

[1] = compound: CNC(=O)C1=CC=CC=C1NC2=NC(=NC=C2Cl)NC3=C(C=C(C=C3)N4CCOCC4)OC
How it was run: as §1

defactinib = compound: CNC(=O)c1ccc(Nc2ncc(C(F)(F)F)c(NCc3nccnc3N(C)S(C)(=O)=O)n2)cc1 [defactinib]
How it was run: as §1

rucaparib = compound: CNCc1ccc(-c2[nH]c3cc(F)cc4c3c2CCNC4=O)cc1 [rucaparib]
How it was run: as §1

[2] = compound: CNc1nc(-c2ccc3c(N)n[nH]c3c2)cc(N2C[C@@H](C(=O)NC3CCCCC3)CC[C@H]2C)n1
How it was run: as §1

encorafenib = compound: COC(=O)N[C@@H](C)CNc1nccc(-c2cn(C(C)C)nc2-c2cc(Cl)cc(NS(C)(=O)=O)c2F)n1 [encorafenib]
How it was run: as §1

[3] = compound: COC(=O)[C@H](CCSC)NC(=O)C1=C(C=C(C=C1)NC[C@H](CS)N)C2=CC=CC=C2
How it was run: as §1

Measured: log2 fold change

TBC1D9B (UniProt Q66K14)
Chain of UniProt Q66K14 (Q66K14 whole entry, looked up): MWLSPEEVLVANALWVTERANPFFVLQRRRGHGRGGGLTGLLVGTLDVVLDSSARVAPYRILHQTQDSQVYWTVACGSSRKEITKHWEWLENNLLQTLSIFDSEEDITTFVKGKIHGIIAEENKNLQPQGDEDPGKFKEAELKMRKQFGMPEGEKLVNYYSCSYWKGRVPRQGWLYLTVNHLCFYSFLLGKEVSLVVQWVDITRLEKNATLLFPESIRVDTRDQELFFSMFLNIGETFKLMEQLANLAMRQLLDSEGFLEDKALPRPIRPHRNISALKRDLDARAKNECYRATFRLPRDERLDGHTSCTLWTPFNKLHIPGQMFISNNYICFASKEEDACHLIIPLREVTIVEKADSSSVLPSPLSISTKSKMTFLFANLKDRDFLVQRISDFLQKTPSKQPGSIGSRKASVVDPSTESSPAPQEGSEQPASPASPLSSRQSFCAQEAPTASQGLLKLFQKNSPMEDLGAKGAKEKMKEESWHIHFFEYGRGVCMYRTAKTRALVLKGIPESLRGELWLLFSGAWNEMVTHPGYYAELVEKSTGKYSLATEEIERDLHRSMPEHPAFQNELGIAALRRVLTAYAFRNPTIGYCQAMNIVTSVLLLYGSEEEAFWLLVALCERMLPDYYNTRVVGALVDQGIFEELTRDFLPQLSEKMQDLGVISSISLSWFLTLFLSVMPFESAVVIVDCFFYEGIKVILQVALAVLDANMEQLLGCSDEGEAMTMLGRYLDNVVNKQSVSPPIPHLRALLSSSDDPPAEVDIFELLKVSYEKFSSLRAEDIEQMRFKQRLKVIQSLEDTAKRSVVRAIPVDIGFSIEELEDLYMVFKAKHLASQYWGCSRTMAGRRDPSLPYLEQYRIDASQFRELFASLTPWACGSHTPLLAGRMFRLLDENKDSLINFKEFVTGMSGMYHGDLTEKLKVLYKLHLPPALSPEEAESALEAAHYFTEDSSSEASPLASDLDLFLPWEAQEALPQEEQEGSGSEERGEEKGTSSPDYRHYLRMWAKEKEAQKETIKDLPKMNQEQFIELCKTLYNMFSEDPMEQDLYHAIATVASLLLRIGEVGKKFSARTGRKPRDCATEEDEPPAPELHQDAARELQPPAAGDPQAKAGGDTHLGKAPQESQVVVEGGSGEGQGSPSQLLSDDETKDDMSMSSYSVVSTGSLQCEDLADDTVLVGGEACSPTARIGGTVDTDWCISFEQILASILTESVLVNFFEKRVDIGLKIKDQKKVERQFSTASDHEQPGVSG
inactive: saracatinib -0.023 | sotrastaurin 0.077 | alvocidib -0.059 | Tubastatin A 0.063 | [1] -0.07 | defactinib -0.064 | rucaparib 0.009 | [2] -0.01 | encorafenib 0.065 | [3] 0.027

SORT1 (UniProt Q99523)
inactive: saracatinib 0.038 | sotrastaurin 0.017 | alvocidib 0.012 | Tubastatin A -0.011 | [1] 0.017 | defactinib -0.033 | rucaparib 0 | [2] -0.027 | encorafenib -0.017 | [3] 0.014

TARBP1 (UniProt Q13395)
inactive: saracatinib 0.026 | sotrastaurin -0.036 | alvocidib -0.031 | Tubastatin A -0.033 | [1] 0.021 | defactinib -0.026 | rucaparib 0.042 | [2] -0.027 | encorafenib -0.041 | [3] 0.014

TENT5C (UniProt Q5VWP2)
Chain of UniProt Q5VWP2 (Q5VWP2 whole entry, looked up): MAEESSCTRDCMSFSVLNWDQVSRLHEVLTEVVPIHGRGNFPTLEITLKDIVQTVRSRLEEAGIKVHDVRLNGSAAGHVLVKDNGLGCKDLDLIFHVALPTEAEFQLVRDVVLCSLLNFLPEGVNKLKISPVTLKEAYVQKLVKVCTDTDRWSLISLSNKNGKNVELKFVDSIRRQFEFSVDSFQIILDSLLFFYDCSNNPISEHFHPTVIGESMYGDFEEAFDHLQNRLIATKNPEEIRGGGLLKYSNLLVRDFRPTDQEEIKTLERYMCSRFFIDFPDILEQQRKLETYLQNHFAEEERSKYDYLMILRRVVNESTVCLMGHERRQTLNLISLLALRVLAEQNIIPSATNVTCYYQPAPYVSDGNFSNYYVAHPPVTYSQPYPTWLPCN
inactive: saracatinib -0.127 | sotrastaurin 0.035 | alvocidib 0.115 | Tubastatin A 0.004 | [1] -0.133 | defactinib 0.071 | rucaparib 0.171 | [2] -0.071 | encorafenib 0.094 | [3] -0.011

STAT3 (UniProt P40763)
inactive: saracatinib 0.025 | sotrastaurin -0.144 | alvocidib -0.112 | Tubastatin A 0.05 | [1] 0.029 | defactinib -0.124 | rucaparib -0.062 | [2] -0.017 | encorafenib 0.077 | [3] -0.012

TM9SF2 (UniProt Q99805)
inactive: saracatinib 0.038 | sotrastaurin -0.01 | alvocidib -0.039 | Tubastatin A -0.001 | [1] 0.005 | defactinib 0.006 | rucaparib 0.015 | [2] -0.031 | encorafenib 0.001 | [3] -0.069

SRSF6 (UniProt Q13247)
Chain of UniProt Q13247 (Q13247 whole entry, looked up): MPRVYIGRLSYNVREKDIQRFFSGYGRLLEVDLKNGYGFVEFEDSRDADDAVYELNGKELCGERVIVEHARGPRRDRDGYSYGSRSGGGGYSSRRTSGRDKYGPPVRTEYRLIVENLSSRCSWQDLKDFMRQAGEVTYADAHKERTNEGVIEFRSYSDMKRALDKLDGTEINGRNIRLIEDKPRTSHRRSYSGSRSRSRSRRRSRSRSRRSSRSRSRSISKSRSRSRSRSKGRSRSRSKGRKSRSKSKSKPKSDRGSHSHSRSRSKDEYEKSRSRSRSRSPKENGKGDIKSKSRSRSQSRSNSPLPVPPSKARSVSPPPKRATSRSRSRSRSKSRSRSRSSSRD
inactive: saracatinib 0.032 | sotrastaurin 0.031 | alvocidib 0.054 | Tubastatin A 0.092 | [1] -0.331 | defactinib 0.032 | rucaparib 0.227 | [2] -0.113 | encorafenib 0.096 | [3] 0.018

TATDN2 (UniProt Q93075)
inactive: saracatinib -0.017 | sotrastaurin 0.111 | alvocidib -0.136 | Tubastatin A -0.094 | [1] -0.002 | defactinib 0 | rucaparib -0.175 | [2] 0 | encorafenib 0.099 | [3] -0.031

TCERG1 (UniProt O14776)
Chain of UniProt O14776 (O14776 whole entry, looked up): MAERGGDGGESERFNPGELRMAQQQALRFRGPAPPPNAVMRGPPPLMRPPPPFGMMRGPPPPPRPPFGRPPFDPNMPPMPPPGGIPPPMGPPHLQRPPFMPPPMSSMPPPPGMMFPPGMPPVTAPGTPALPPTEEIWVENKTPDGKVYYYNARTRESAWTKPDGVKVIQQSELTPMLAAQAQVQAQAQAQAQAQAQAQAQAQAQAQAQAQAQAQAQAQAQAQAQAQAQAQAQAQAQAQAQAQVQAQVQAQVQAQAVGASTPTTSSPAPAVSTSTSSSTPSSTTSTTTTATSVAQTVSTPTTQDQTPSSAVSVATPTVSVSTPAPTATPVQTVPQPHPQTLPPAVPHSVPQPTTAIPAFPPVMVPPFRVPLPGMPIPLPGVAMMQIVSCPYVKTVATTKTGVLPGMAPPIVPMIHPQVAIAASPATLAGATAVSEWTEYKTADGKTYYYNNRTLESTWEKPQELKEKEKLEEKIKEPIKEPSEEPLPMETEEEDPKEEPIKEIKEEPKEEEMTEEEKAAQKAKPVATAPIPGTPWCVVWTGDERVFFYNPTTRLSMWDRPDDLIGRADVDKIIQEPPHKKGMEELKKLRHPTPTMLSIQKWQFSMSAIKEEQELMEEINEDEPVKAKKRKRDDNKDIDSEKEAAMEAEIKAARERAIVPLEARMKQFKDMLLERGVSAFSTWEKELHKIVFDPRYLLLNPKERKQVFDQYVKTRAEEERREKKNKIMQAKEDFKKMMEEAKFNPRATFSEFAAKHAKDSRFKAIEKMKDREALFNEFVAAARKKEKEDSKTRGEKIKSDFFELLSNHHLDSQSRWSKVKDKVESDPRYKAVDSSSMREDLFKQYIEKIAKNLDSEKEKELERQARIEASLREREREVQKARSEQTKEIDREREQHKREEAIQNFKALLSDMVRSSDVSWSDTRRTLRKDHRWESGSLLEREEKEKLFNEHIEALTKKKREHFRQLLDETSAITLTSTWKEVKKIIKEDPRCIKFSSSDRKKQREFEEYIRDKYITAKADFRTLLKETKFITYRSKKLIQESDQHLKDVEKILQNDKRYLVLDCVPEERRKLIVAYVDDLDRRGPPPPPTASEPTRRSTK
inactive: saracatinib -0.051 | sotrastaurin -0.086 | alvocidib -0.18 | Tubastatin A 0.11 | [1] -0.011 | defactinib -0.288 | rucaparib -0.003 | [2] 0.08 | encorafenib 0.063 | [3] -0.105

SQSTM1 (UniProt Q13501)
inactive: saracatinib -0.038 | sotrastaurin -0.073 | alvocidib -0.149 | Tubastatin A -0.022 | [1] -0.024 | defactinib -0.074 | rucaparib -0.021 | [2] -0.048 | encorafenib 0.012 | [3] 0.051

SRPRA (UniProt P08240)
Chain of UniProt P08240 (P08240 whole entry, looked up): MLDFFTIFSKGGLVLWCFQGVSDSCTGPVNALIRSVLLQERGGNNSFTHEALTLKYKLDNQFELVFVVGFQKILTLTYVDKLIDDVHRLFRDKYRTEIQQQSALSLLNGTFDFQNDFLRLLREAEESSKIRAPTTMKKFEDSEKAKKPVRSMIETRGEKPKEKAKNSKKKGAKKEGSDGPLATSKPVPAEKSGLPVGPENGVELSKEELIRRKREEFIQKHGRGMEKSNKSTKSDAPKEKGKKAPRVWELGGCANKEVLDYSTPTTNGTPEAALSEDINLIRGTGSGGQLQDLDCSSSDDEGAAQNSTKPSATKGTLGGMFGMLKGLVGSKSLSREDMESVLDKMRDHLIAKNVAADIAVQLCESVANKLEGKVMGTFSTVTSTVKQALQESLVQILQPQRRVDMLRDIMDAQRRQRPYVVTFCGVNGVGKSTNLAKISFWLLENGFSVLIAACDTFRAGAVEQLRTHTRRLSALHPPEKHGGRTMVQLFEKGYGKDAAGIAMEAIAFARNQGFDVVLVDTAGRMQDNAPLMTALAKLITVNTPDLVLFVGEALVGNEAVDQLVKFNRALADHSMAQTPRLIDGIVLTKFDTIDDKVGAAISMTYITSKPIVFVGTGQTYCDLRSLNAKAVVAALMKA
inactive: saracatinib -0.001 | sotrastaurin -0.006 | alvocidib -0.014 | Tubastatin A -0.007 | [1] 0.033 | defactinib 0.022 | rucaparib 0.116 | [2] 0.06 | encorafenib 0.019 | [3] -0.044

SSR4 (UniProt P51571)
Chain of UniProt P51571 (P51571 whole entry, looked up): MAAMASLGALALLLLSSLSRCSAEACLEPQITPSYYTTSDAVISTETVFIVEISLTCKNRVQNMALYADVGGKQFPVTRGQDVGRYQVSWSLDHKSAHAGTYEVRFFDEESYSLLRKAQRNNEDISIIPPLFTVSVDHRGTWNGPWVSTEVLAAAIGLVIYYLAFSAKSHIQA
inactive: saracatinib -0.008 | sotrastaurin 0.013 | alvocidib -0.035 | Tubastatin A 0.006 | [1] 0.014 | defactinib 0.015 | rucaparib 0 | [2] 0.004 | encorafenib -0.028 | [3] -0.007

STAT6 (UniProt P42226)
Chain of UniProt P42226 (P42226 whole entry, looked up): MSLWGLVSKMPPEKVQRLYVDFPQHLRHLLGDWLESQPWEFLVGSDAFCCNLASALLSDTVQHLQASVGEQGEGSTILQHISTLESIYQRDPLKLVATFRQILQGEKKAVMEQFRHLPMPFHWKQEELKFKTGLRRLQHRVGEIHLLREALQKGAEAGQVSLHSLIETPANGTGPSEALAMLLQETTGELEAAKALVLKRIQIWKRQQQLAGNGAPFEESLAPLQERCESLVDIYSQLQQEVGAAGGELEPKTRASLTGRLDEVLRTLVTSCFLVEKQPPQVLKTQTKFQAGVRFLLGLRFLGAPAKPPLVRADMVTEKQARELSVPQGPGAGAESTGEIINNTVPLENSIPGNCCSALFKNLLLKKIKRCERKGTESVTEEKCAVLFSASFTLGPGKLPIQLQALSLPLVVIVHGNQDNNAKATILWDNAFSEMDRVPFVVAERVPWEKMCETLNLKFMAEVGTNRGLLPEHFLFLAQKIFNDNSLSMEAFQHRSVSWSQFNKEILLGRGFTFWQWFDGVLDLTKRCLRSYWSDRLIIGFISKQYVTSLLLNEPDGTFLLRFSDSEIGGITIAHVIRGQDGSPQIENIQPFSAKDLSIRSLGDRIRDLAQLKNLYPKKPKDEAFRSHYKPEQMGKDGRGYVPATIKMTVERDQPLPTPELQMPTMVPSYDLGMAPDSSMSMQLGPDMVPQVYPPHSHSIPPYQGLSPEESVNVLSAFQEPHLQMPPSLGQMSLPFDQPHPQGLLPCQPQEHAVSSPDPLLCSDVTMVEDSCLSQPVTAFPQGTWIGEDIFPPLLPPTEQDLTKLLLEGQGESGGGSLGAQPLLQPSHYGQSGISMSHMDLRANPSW
inactive: saracatinib 0.087 | sotrastaurin 0.115 | alvocidib -0.153 | Tubastatin A 0.101 | [1] 0.029 | defactinib -0.121 | rucaparib 0.076 | [2] 0.201 | encorafenib 0.189 | [3] -0.168

STARD3NL (UniProt O95772)
inactive: saracatinib 0.103 | sotrastaurin -0.004 | alvocidib -0.01 | Tubastatin A -0.05 | [1] 0.013 | defactinib -0.007 | rucaparib -0.164 | [2] -0.052 | encorafenib 0.068 | [3] -0.046

SNRPD3 (UniProt P62318)
Chain of UniProt P62318 (P62318 whole entry, looked up): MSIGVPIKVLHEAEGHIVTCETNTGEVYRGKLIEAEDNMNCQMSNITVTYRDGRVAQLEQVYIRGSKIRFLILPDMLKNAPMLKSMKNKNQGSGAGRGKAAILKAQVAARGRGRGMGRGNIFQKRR
inactive: saracatinib 0.004 | sotrastaurin 0.068 | alvocidib 0.069 | Tubastatin A -0.097 | [1] 0.038 | defactinib 0.137 | rucaparib 0.017 | [2] -0.098 | encorafenib -0.027 | [3] -0.003
